EWS-Fli inh = inhibitors of EWS/Fli oncoprotein transcriptional activity; A673 NR0B1-luciferase reporter, viability-normalised; inhibition, % at 12.6 µM; 0.67% of 350,000 active;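 active means mean inhibition of at least 50% after viability correction, with every replicate also passing that limit; inconclusive means mean reaches 50% but only one of two replicates passes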;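 further: firefly luciferase signal divided by Alamar Blue viability fluorescence both relative to DMSO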
PAX8 reporter = PAX8 transcriptional activity inhibition | RMG-I TPO-luciferase reporter, SteadyGlo, 24 h | inhibition, % at 12.6 µM | 1.2% of 360,000 active;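 active means mean replicate inhibition at least 60% with every replicate also reaching 60%; inconclusive means only one of the two criteria is met; inactive means mean below 60% and not all replicates reaching 60%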;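 further: luciferase light reporting Pax8 driven TPO promoter activity; plate controls were median of neutral control wells for no effect and mitoxantrone controls for full effect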
INS-1E GSIS act = GLuc luminescence reporter in INS-1E cells, primary screen for activators of glucose-dependent secretion of insulin | 0.61% of 370,000 active | INS-1E GLuc reporter insulin secretion, 2-3 h | activation, % at 16.6 µM;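 active means lowest replicate activation of at least 40%, so every replicate reaches that level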;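 further: 0% = median of neutral control wells and 100% = median of IBMX positive control wells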
Statin myotox sup = suppression of simvastatin myotoxicity; rescue of ATP level, % at 7.49 µM; C2C12 myotubes + simvastatin, ATP luminescence, 48 h; scaled: DMSO 0, geranylgeraniol control 100; 0.78% of 330,000 active;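 active means mean ATP rescue above about 67%, or every replicate alone reaching that limit, limit read from the data, passing the limit was not always enough; inconclusive means no clear call, values can overlap the other calls; inactive means mean under the limit and some replicate under it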;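 further: myotubes were challenged with 10 µM simvastatin during compound exposure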
Env fusion inh = HIV envelope-mediated fusion inhibition; 1.1% of 360,000 active; HeLa-JRFL Env/CEM21 cell fusion, luciferase; inhibition, % at 12.3 µM;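 active means mean replicate inhibition score of at least 50 and every replicate individually at or above 50; inconclusive means only one of the two criteria met; inactive means mean below 50 and not all replicates reaching 50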;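 further: 0% = plate neutral controls and 100% = maraviroc near 300 nM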
miR-122 sensor = miR-122 inhibition in Huh7 cells. Huh7 miR-122 Renilla luciferase sensor, 48 h; neutral wells = 0, positive control = 100. activation (reporter increase), % at 12.5 µM. 0.3% of 340,000 active;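 active means mean replicate activation score at least 90 and every replicate individually at or above 90; inconclusive means only one of the two criteria met; inactive means neither criterion met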;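 further: higher luciferase means less miR-122 activity so hits act as miR-122 inhibitors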
* = called active by the depositor; i = inactive; ? = inconclusive; . = no result shown; ! = repeats disagree; [ ] = another dose, or the depositor's remark. In the library only some 3.1% were active in any assay of this set; here they are far more common.

SMILES	EWS-Fli inh	PAX8 reporter	INS-1E GSIS act	Statin myotox sup	Env fusion inh	miR-122 sensor
C[C@H]1CN([C@@H](C)CO)C(=O)Cc2cc(NC(=O)C3CCCCC3)ccc2O[C@@H]1CN(C)C(=O)NC1CCCCC1	6	4	11	7	.	-3[16.7 µM]
O=C(C[C@H]1C=C[C@@H](NC(=O)Nc2ccccc2F)[C@H](CO)O1)NCc1ccc(F)cc1	1	4	7	-1	3[16.7 µM]	.
Clc1ccc(-c2noc(CSc3nnc(-c4ccncc4)n3-c3ccccc3)n2)cc1	.	.	-9	-98	94*	14
CCN(CC)Cc1c(O)ccc2c1O/C(=C\C=C\c1ccccc1)C2=O	77*	-19	-3	106*	i	278*
Cc1cccc(Nc2nc(N)nc(CN3CCN(c4ccccc4F)CC3)n2)c1	.	4	-16	81*	5	-5
CCOn1c(=O)c[n+]([O-])c2ccccc21	1	12	-5	1	6	2
O=C(C[C@@H]1C[C@@H]2c3cc(NS(=O)(=O)c4ccc(F)cc4)ccc3O[C@@H]2[C@@H](CO)O1)NCc1ccccc1	-2	17	-11	0	7[16.7 µM]	-1[16.7 µM]
C[C@@H]1CN([C@H](C)CO)C(=O)c2cc(C#CC3(O)CCCC3)cnc2O[C@H]1CN(C)Cc1cccnc1	2	.	16	22	-9[16.7 µM]	1[16.7 µM]
CN1CCN(C(=O)C[C@H]2C=C[C@@H](NC(=O)Cc3ccccn3)[C@H](CO)O2)CC1	-5	-6	10	7	6[16.7 µM]	4[16.7 µM]
C[C@H](CO)N1C[C@H](C)[C@@H](CN(C)C(=O)Nc2ccc3c(c2)OCO3)Oc2ccc(NS(=O)(=O)c3ccccc3)cc2CC1=O	-14	-4	3	-34	-36[16.7 µM]	4[16.7 µM]
C[C@@H]1CN([C@H](C)CO)C(=O)c2cc(NS(=O)(=O)c3ccc(Cl)cc3)ccc2O[C@@H](C)CCCCO[C@H]1CN(C)Cc1ccc(Cl)c(Cl)c1	17	113*	-8	.	-12[16.7 µM]	5[16.7 µM]
Cc1ccccc1CS(=O)(=O)c1nnc([C@H](Cc2ccccc2)NC(=O)OC(C)(C)C)o1	40	.	45*	-619	.	-6
CCCc1nc2ccc(NC(C)=O)cc2c(=O)n1Cc1ccc(Cl)cc1	-141	67*	-15	.	-54	.
CCOC(=O)n1c(=O)n(Cc2c(Cl)cccc2Cl)c2ccccc21	.	.	.	175*	.	32
O=C(NC1=C(Nc2ccc(Cl)cc2)C(=O)c2ccccc2C1=O)c1ccccc1	-8	47	.	.	-31	.
Cc1ccc(S(=O)(=O)N2CCN(S(=O)(=O)c3ccc(C)cc3)C2c2ccccc2)cc1	.	.	6	139*	105*	8
CC(=O)c1ccc(OCC(O)CN2CCN(CC(O)COc3ccc(C(C)=O)cc3)CC2)cc1 (stereo not drawn)	.	.	.	109*	.	-5
O=C(c1ccncc1)N1CC(=O)N2[C@H](C1)[C@@H](c1ccc(/C=C/c3ccccc3)cc1)[C@@H]2CO	-7	15	9	.	.	.
CC(=O)c1ccc(N2CCN(c3ccc(C(N)=O)cc3[N+](=O)[O-])CC2)cc1	2	-28	5	.	27	.
COc1ccc(/C=C2\CCc3ccccc3C2=O)cc1Cn1cccn1	.	.	.	2	65*	4
CC(C)c1ccc(NC(=O)[C@H]2CSCN2C(=O)[C@@H]2CCC(=O)N2)cc1	.	-5	-22	109*	-9	-8
Cc1nnc(SCc2cc(=O)[nH]c(/N=C(\N)Nc3ccccc3)n2)s1	24	19	3	.	3	35
Cc1ccc(COC(=O)c2cc(S(=O)(=O)N3CCCCC3)ccc2N2CCOCC2)cc1	33	37	-5	19	76*	-5
COC(=O)c1cccc(N/C=C(\[N+](=O)[O-])S(=O)(=O)c2ccccc2)c1	-27	-15	51*	10	-2	.
N#Cc1c(C(F)(F)F)cc(-c2cccs2)nc1SCc1cccnc1	.	.	.	-41	37	.
SMILES	EWS-Fli inh	PAX8 reporter	INS-1E GSIS act	Statin myotox sup	Env fusion inh	miR-122 sensor
COc1ccc(-c2ccccc2[C@H]2[C@@H]3C=CC[C@@H](C)[C@@H]3C(=O)N2Cc2ccccc2)cc1	22	7	4	1	126*	-9
CCC(C(=O)c1ccccc1)N(C(=O)c1ccccc1Cl)N1C(=O)C2C3C=CC(C3)C2C1=O (stereo not drawn)	.	.	.	-19	109*	-4
C[C@@H]1CN([C@@H](C)CO)C(=O)c2ccccc2-c2ccccc2CO[C@@H]1CN(C)S(=O)(=O)c1ccc(C#N)cc1	.	.	-2	.	.	.
CN(C)CC(=O)N1CC2(C1)[C@H](c1ccccc1)[C@H](CO)N2C(=O)C1CCCC1	-12	18	9	.	-7[16.7 µM]	.
CNC[C@@H]1Oc2c(NS(=O)(=O)c3c(C)noc3C)cccc2C(=O)N([C@H](C)CO)C[C@@H]1C	1	.	-3	17	.	4[16.7 µM]
CO[C@@H]1CN(C)C(=O)c2cc(NC(=O)c3cccc(F)c3)ccc2OC[C@H](C)N(C(C)=O)C[C@@H]1C	-4	.	18	0	.	-9[16.7 µM]
C/C(=C\C(=O)C(F)(F)F)Nc1cc(C)cc(C)c1	.	.	.	139*	.	-5
CCC(=O)Nc1ccc2c(c1)C(=O)N(C)[C@H]1CC[C@H](CC(=O)N3CCc4ccccc4C3)O[C@H]1CO2	6	54	-3	3	-12[16.7 µM]	24[16.7 µM]
O=C1C(Nc2ccccc2)=C/C(=N/S(=O)(=O)c2cccs2)c2ccccc21	.	.	.	-153	.	-5
C[C@H]1CN([C@@H](C)CO)C(=O)c2cccc(NS(=O)(=O)c3ccc(Cl)cc3)c2O[C@@H]1CN(C)Cc1ccc(-c2ccccc2)cc1	8	-21	-25	17	-14[16.7 µM]	57[16.7 µM]
Oc1ccc(N=Nc2ccc3c(c2)OCCO3)c2ncccc12	21	76*	22	42	12	10
C[C@@H]1CCCCO[C@@H](CN(C)Cc2ccncc2)[C@H](C)CN([C@H](C)CO)C(=O)c2cc(NS(C)(=O)=O)ccc2O1	3	-2	14	-20	13[16.7 µM]	-8[16.7 µM]
CN1C[C@@H]2[C@H](c3ccccc31)[C@H](CO)N2Cc1ccccc1Cl	7	109*	6	-2	.	-7[16.7 µM]
CC(Oc1ccc(Cl)cc1Cl)C(=O)N(Cc1ccco1)C1CCS(=O)(=O)C1 (stereo not drawn)	.	.	.	115*	.	-1
O=S(=O)(c1ccccc1F)N1CC[C@H]2[C@H](CO)Nc3ccc(C4=CCCCC4)cc3[C@H]21	-9	95*	22	16	.	0[16.7 µM]
N/C(=N\OC(=O)c1ccc(Br)cc1)c1ccccc1	.	.	.	-9	-310	1
COc1ccc(S(=O)(=O)Nc2cccc3c2O[C@H](CN(C)C)[C@H](C)CN([C@H](C)CO)C3=O)cc1	-8	-17	0	12	.	2[16.7 µM]
C[C@H](CO)N1C[C@H](C)[C@@H](CN(C)Cc2ccc(Cl)c(Cl)c2)OCCCC[C@H](C)Oc2ccc(NS(=O)(=O)c3ccc(F)cc3)cc2C1=O	10	105*	-13	.	78*[16.7 µM]	-3[16.7 µM]
COCC(=O)Nc1ccc2c(c1)[C@@H]1C[C@H](CC(=O)NCc3ccc(Cl)cc3)O[C@@H](CO)[C@@H]1O2	0	-3	3	5	5[16.7 µM]	-1[16.7 µM]
C[C@@H]1CN([C@H](C)CO)C(=O)c2cc(NC(=O)CCC(F)(F)F)ccc2O[C@@H](C)CCCCO[C@H]1CN(C)Cc1ccccc1	-5	13	-5	38	-2[16.7 µM]	-3[16.7 µM]
O=C1OCCC1Sc1nnc(-c2ccc(Cl)cc2Cl)o1 (stereo not drawn)	49	53	-9	.	59*	.
CC(C)CC#Cc1ccc2c(c1)O[C@@H](CN(C)C(=O)c1cnccn1)[C@H](C)CN([C@H](C)CO)S2(=O)=O	6	-11	-13	3	.	-23[16.7 µM]
Cc1nc2ccccc2c(=O)n1-c1cccc(NC(=O)c2cccs2)c1	-7	19	1	-5	-6	7

Screens as filed in PubChem BioAssay.
